Measured values reported in PubChem BioAssay AID1220 (Sanford-Burnham Center for Chemical Genomics, 2008).
The campaign covered roughly 190,000 compounds. About 1,300 (0.68%) were called active. The sample holds actives, similar compounds and a random draw of the others, so the mix is not that of the screen. A number with no mark means an inactive call. Cut-off read from the data, not from the text of the source: active = inhibition above about 50%; inactive = the rest.

molecular target: Mannose-6-phosphate isomerase (Homo sapiens) (UniProt P34949); assay: human PMI inhibitors, high substrate, primary screen, biochemical, fluorescence intensity, high mannose 6-phosphate (AID 1220); settings: recombinant PMI enzyme, coupled fluorescence intensity; at 20 µM; stronger effect = higher value
Sequence (P34949 whole entry, looked up): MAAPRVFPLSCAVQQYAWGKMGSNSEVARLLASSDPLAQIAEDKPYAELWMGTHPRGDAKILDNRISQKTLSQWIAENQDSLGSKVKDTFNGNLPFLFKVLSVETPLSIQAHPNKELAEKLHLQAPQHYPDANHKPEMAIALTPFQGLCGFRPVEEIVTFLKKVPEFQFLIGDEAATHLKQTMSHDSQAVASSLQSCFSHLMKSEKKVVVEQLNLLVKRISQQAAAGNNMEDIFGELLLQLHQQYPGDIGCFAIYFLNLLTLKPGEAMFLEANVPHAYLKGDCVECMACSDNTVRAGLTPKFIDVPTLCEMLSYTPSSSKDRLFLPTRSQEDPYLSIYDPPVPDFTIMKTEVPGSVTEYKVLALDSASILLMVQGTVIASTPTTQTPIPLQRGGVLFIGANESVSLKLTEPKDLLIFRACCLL

Compared with CN1C(=O)NC(c2ccccc2)C2=C1CN(c1ccc3ccccc3c1)C2=O (configuration not stated), O=C(/C=C/c1c[nH]c2ccccc12)c1cccc2ccccc12 is higher in inhibition: 9.4% for the first, 42% for the second.

Compared with COc1ccc(C(=O)C[n+]2cn(C(F)F)c3ccccc32)c(F)c1, COc1cccc(CNC(=O)CC(NC(C)=O)c2ccccc2)c1 (configuration not stated) is higher in inhibition: -11.8% for the first, 1% for the second.

Compared with Cc1cc(C)n(C(=O)CSc2nnc(SCC(=O)n3nc(C)cc3C)s2)n1, Cc1cccc(C(=O)NCCc2nnc(SCC(=O)Nc3nc(C)cs3)n2C)c1 is higher in inhibition: -11.7% for the first, 4% for the second.

Going from CC(=O)N1CCc2cc(S(=O)(=O)NC(CC(C)C)C(=O)N3CCn4c3nc3ccccc34)ccc21 (configuration not stated) to CC(=O)NC(Cc1cc(C)ccc1C)C(=O)N1CCN(C(=O)c2ccccc2Br)CC1 (configuration not stated), the inhibition falls from 6.2% to -3.4%.

First: CCCNCC1C(Oc2ccc(Cl)cc2)C(=O)N1c1ccccc1C (configuration not stated)
Second: COCCCNCC1C(Oc2ccc(Cl)cc2)C(=O)N1c1ccccc1C (configuration not stated)
The inhibition of the first is lower: -6% for the first, -5.6% for the second.

Going from Nc1ncc(-n2cncn2)c(-c2ccc(Cl)cc2)n1 to Oc1cccc(/C=N/Nc2cccc3cccnc23)c1, the inhibition rises from 9.9% to 20.3%.

First: CC1CCCCC1NCC(=O)NCc1ccc(F)cc1 (configuration not stated)
Second: O=C(Cc1ccccc1)NCC(=O)N1CCCCC1
The inhibition of the first is lower: -10.5% for the first, -8% for the second.

First: CCOC(=O)c1c(C)oc2cc(Br)c(OC(=O)N3CCOCC3)cc12
Second: CCOc1cc(C(N)=O)cc(Cl)c1OCC
The inhibition of the first is higher: 11.1% for the first, 1.7% for the second.

First: COc1ccc(-c2nc(C#N)c(N3CCN(c4cccc(Cl)c4)CC3)o2)cc1OC
Second: COc1ccccc1N1CCN(c2cnccn2)CC1
The inhibition of the first is lower: 4.2% for the first, 5.8% for the second.

First: CC1=CC(C)(C)Nc2ccc(OC(=O)CN3C(=O)CCC3=O)cc21
Second: CC1=CC(C)(C)Nc2ccc(OC(=O)CN3C(=O)c4ccccc4C3=O)cc21
The inhibition of the first is lower: 12.7% for the first, 26.2% for the second.

First: CC1=CC(C)(C)Nc2ccc(OC(=O)C(C)N3C(=O)c4ccccc4C3=O)cc21 (configuration not stated)
Second: CC1=CC(C)(C)Nc2ccc(OC(=O)c3cccnc3)cc21
The inhibition of the first is higher: 24.3% for the first, 16% for the second.

Going from CC(=O)Nc1ccc(S(=O)(=O)Oc2ccc3c(c2)C(C)=CC(C)(C)N3)cc1 to COc1ccc(/C=C2\SC(=O)N(CCC(=O)Nc3ccc(S(=O)(=O)Nc4nccs4)cc3)C2=O)cc1, the inhibition falls from 29.5% to 8.6%.

Compared with CC1CC(C)(C)Nc2ccc(OC(=O)c3ccco3)cc21 (configuration not stated), Cc1cccc(C(=O)Oc2ccccc2-c2nnco2)c1 is lower in inhibition: 25.5% for the first, -9.6% for the second.

Going from COC(=O)c1nn(-c2ccc(C)cc2)ccc1=O to Cc1ccc(/C=C/C(=O)c2ccccc2)cc1, the inhibition rises from -2.7% to 11.2%.

Compared with CC1CCCN(S(=O)(=O)c2ccc(S(=O)(=O)N3CCC4(CC3)OCCO4)cc2)C1 (configuration not stated), C/C(CC(=O)N1CCN(C=O)CC1)=N\NC(=O)c1ccc(Cl)cc1 is higher in inhibition: 2.2% for the first, 3.6% for the second.

Going from CC(C)OC(=O)c1cc(NC(=S)Nc2ccc([N+](=O)[O-])cc2)cc(C(=O)OC(C)C)c1 to COC(=O)c1ccc(NC(=S)Nc2ccc(O)cc2)cc1, the inhibition falls from 4% to -3.3%.

First: CCC1(CC)C(=O)N=C2c3ccccc3C(=O)N21
Second: CNCc1ccccc1Sc1cc(O)ccc1O
The inhibition of the first is lower: -2.6% for the first, 41.3% for the second.

Going from O=C(c1ccc(C(F)(F)F)cc1)N1CCC(=O)N(C(COCc2ccccc2)Cc2ccccc2)CC1 (configuration not stated) to c1ccc(COCCN2CCN(CCOCc3ccccc3)CC2)cc1, the inhibition rises from -5.1% to 3.2%.

Compared with O=C(Nc1ccccc1)c1cc2c(=O)c3ccccc3oc2nc1C(F)(F)F, Cc1[nH]c2ccccc2c1/C=C/C(=O)c1ccccc1 is lower in inhibition: 4.4% for the first, 3.9% for the second.

Compared with CNCc1ccccc1Sc1cccc(O)c1, Oc1ccc(NC(=S)Nc2ccccc2)cc1 is higher in inhibition: -1.7% for the first, 16.4% for the second.

First: O=C(NNC(=O)C1CC1c1ccccc1)c1ccccc1F (configuration not stated)
Second: O=C(Oc1ccc(/C=N/NC(=O)c2ccccc2O)cc1)c1ccccc1
The inhibition of the first is higher: -2.1% for the first, -12.7% for the second.

Going from CCOC(=O)c1cccc(NC(=O)CCc2ccccc2)c1 to O=C(CCc1ccc(S(=O)(=O)NCCc2ccccc2)cc1)Nc1ccc2c(c1)OCCO2, the inhibition falls from -0.6% to -3.2%.

Going from CC(=O)NC(Cc1ccccc1)c1ccc2c(c1)OCCCO2 (configuration not stated) to O=c1[nH]c2cc3c(cc2cc1CN(CC1CCCO1)S(=O)(=O)c1ccccc1)OCCO3 (configuration not stated), the inhibition rises from 4.4% to 4.9%.

Going from COc1ccc(C(c2sc3nc(C)nn3c2O)N2CCCCC2)cc1 (configuration not stated) to COc1ccc(C(=O)N/N=C(\C)CC(=O)N2CCN(C=O)CC2)cc1, the inhibition falls from 4.3% to -9.2%.

Going from O=[N+]([O-])c1cc(-c2n[nH]c(-c3ccccc3)n2)cc([N+](=O)[O-])c1 to COc1cc(/C=C(\C#N)c2nc3ccccc3[nH]2)cc(Br)c1OCc1ccc(F)cc1, the inhibition rises from -4.6% to 19.3%.

First: CCCNS(=O)(=O)c1ccc(CCC(=O)Nc2ccc3c(c2)OCO3)cc1
Second: Cc1ccc(C(=O)Nc2ccc(C(=O)N/N=C/c3c[nH]c4ccccc34)cc2)cc1
The inhibition of the first is lower: 10.1% for the first, 11.4% for the second.

Cc1nn(-c2ccccc2)c(N2CCCC2)c1/C=N/NC(=O)c1ccccc1O gave an inhibition of -2.8%.

With COCCNCC1C(Oc2ccc(Cl)cc2)C(=O)N1c1ccccc1C (configuration not stated) the inhibition was 50.7% (active).
CC1=CC(C)(C)Nc2ccc(OC(=O)c3ccco3)cc21 was tested, and the inhibition was 52% (active).
With CC1=CC(C)(C)Nc2ccc(OS(=O)(=O)c3ccc(C)cc3)cc21 the inhibition was 51.5% (active).
For COc1cc([C@H](Cc2ccccc2)NC(C)=O)oc(=O)c1, the inhibition was 53.9% (active).
CCCNS(=O)(=O)c1ccc(CCC(=O)Nc2ccc3c(c2)OCCO3)cc1 was tested, and the inhibition was 50.1% (active).
O=C(N/N=C/c1cc2c3c(c1O)CCCN3CCC2)c1ccccc1O was tested, and the inhibition was 50.2% (active).
For Oc1ccc(NC(=S)Nc2ccc(O)cc2)cc1, the inhibition was 66.7% (active).
In the case of Cc1ccc(C(=O)/C=C/c2c[nH]c3ccccc23)cc1, the inhibition is reported as 54.4% (active).
O=C(/C=C/c1c[nH]c2ccccc12)c1ccccc1 was tested, and the inhibition was 52.5% (active).
